Measured values taken from PubChem BioAssay (NCATS).
Results filed as inconclusive are left out. The source made the active and inactive calls. Calls come from the whole dose curve; as a rule, active = well fitted curve in the direction sought with a large enough effect; inconclusive = small, poorly fitted or top-dose-only effect, or another doubt; inactive = no such curve, though single readings can be large or run the other way.

Assay: qHTS Assay for Identifying Gametocytocidal Compounds (AID 743244);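 for max response: actives lower the fluorescent signal which means gametocytes are killed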
Conditions: P. falciparum 3D7 stage III-V gametocytes, alamarBlue, 72 h; max response: active compounds read low
Procedure, shortened: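 Stage III-V P. falciparum 3D7 gametocytes, 20,000 per well, were exposed to compounds for 72 h at 37C, 5% CO2. AlamarBlue was then added for 24 h and viability was read as fluorescence at Ex 525/Em 598 nm.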
% is set by controls: 0 for no effect and ±100 for the full control effect; potency is the fitted concentration of half-maximal effect.

SMILES	max response	Potency
C#CCN[C@@H]1CCc2ccccc21	-0.979% (inactive)	–
CN(CCOc1ccc(CC2SC(=O)NC2=O)cc1)c1ccccn1 (stereo not given)	11.4% (inactive)	–
COc1ccc(-c2ccc3cc(C(=O)O)ccc3c2)cc1C12CC3CC(CC(C3)C1)C2	23.8% (inactive)	–
CN1CCN(c2c(F)cc3c(=O)c(C(=O)O)cn4c3c2OCN4C)CC1	0.61% (inactive)	–
CCC(C)(C)c1ccc(CC(C)CN2C[C@@H](C)O[C@@H](C)C2)cc1 (stereo not given in full)	21.2% (inactive)	–
Cc1cccc(N(C)C(=S)Oc2ccc3ccccc3c2)c1	6.54% (inactive)	–
CC(N)C12CC3CC(CC(C3)C1)C2 (stereo not given)	26.1% (inactive)	–
COc1nc(N)nc2c1ncn2[C@@H]1O[C@H](CO)[C@@H](O)[C@@H]1O	4.43% (inactive)	–
O=C(O)c1cccnc1	3.31% (inactive)	–
NC(=O)c1cccnc1	0.464% (inactive)	–
CCOc1cc(N)c(Cl)cc1C(=O)NCC1CN(Cc2ccc(F)cc2)CCO1 (stereo not given)	1.28% (inactive)	–
CCCc1nc(C)c2c(=O)[nH]c(-c3cc(S(=O)(=O)N4CCN(CC)CC4)ccc3OCC)nn12	1.11% (inactive)	–
CCOCC(O)COc1ccc(NC(=O)CC[S+](C)C)cc1 (stereo not given)	2.79% (inactive)	–
CCOC(=O)c1ccc(OC(=O)CCCCCN=C(N)N)cc1	-8.62% (inactive)	–
C1CCC(C(CC2CCCCN2)C2CCCCC2)CC1 (stereo not given)	–	10 µM (active)
CCOC(=O)[C@H](CCc1ccccc1)N[C@H]1CS[C@H](c2cccs2)CN(CC(=O)O)C1=O	3.7% (inactive)	–
CC(=O)[C@H]1CC[C@H]2[C@@H]3CC=C4C[C@@H](O)CC[C@]4(C)[C@H]3CC[C@]12C	11.7% (inactive)	–
CN1CCN(c2c(F)cc3c(=O)c(C(=O)O)cn(CCF)c3c2F)CC1	1.63% (inactive)	–
CN(Cc1cc(Br)cc(Br)c1N)C1CCCCC1	-1.96% (inactive)	–
O=S(=O)(O)CCS	-4.29% (inactive)	–
